aSyn UTR act – Activators via SNCA 5'UTR binding, MLPCN; activity score, % (tested at 7.5 µM), hits read low; 300,000 tested, 7.1% active; alpha-synuclein 5'UTR reporter, activators screen; in the data active = activity score below about -60%
* hit, by the source's call. A selection follows.

`Cc1nnc(N/N=C\c2ccc(-c3ccccc3[N+](=O)[O-])o2)n1N` gave aSyn UTR act -75*.
CSc1cccc(NC(=O)COc2ccccc2C)c1 was read as aSyn UTR act -85*.
`O=[N+]([O-])c1ccc(/C=C2\CCC(C3=CCCC3)=C2N2CCOCC2)cc1` gave aSyn UTR act -74*.
`COc1ccc(CCNC(=O)c2ccc3c(c2)OCCO3)cc1` gave aSyn UTR act -135*.
Cc1cc(O)c(NC(=O)c2cccc([N+](=O)[O-])c2)cc1C was read as aSyn UTR act -79*.
Screening c1ccc2cc(-c3csnn3)ccc2c1 returned aSyn UTR act -74*.
`C=CCc1cc(/C=C2/NC(=S)NC2=O)cc(OC)c1O` gave aSyn UTR act 52.
Cc1ccc(-c2nc(-c3cccnc3)no2)c(C)c1 was read as aSyn UTR act -92*.
COc1ccc(-c2nc(-c3ccccn3)no2)cc1 was read as aSyn UTR act 107.
Screening CCCSc1nnc(NC(=O)Nc2ccccc2)s1 returned aSyn UTR act -92*.
For CCOc1cc(/C=N/Nc2cccc(C(=O)O)c2)ccc1OC(=O)c1ccccc1 the results were aSyn UTR act 98.
`O=C(COc1ccc2ccccc2c1Br)NC(=S)Nc1cccc(CO)c1` gave aSyn UTR act -66*.
For O=Nc1ccc(O)c2ncccc12 the results were aSyn UTR act -236*.
COc1ccc(NC(=O)Nc2ncccc2C)cc1 was read as aSyn UTR act -157*.
Screening Cc1ccc(NC(=S)N2CCn3cccc3C2c2cccnc2)cc1 (stereo unspecified) returned aSyn UTR act -93*.
Screening O=C(Nc1ncccc1Cl)c1ccc2c(c1)OCCO2 returned aSyn UTR act -119*.
CC(C)n1c(/C=C/c2ccccc2)nc2ccccc21 was read as aSyn UTR act -118*.
`CCOC(=O)C1CCN(C(=O)CNC(=O)c2nn(-c3ccc(OC)c(Cl)c3)c(=O)c3ccccc23)CC1` gave aSyn UTR act -70*.
For COc1cccc(C(=O)O/N=C(\N)c2ccc([N+](=O)[O-])cc2)c1 the results were aSyn UTR act -164*.
For O=C(NCc1cccs1)c1cc(-c2ccc(O)cc2)on1 the results were aSyn UTR act -157*.
For N#Cc1ccccc1OCc1nnc(-c2ccccc2Br)o1 the results were aSyn UTR act -178*.
Screening Cc1ccc(S(=O)(=O)[N-]c2nc3ccccc3nc2-n2cc[n+](Cc3ccccc3)c2)cc1 returned aSyn UTR act -97*.
CC(Oc1ccc2c(c1)c1ccnc3c4ccccc4c(=O)n2c13)C(=O)NCCN1CCOCC1 (stereo unspecified) was read as aSyn UTR act -76*.
COc1ccc(N/C=C\C(=O)c2ccc(C)cc2)cc1OC was read as aSyn UTR act -84*.
For CSC1=NNC(c2ccc(C(C)(C)C)cc2)=NN1 the results were aSyn UTR act -106*.
O=C(Nc1ccc2nc(-c3cccnc3)[nH]c2c1)C1CCCCC1 was read as aSyn UTR act -72*.
`COc1ccc(NC(=O)CN2CCCCC2)c([N+](=O)[O-])c1` gave aSyn UTR act -98*.
Screening CCOC(=O)Nc1ccc2c(C)cc(=O)oc2c1 returned aSyn UTR act -178*.
Screening CC(C)(C)n1cnc2cc(NCc3ccc(Br)cc3)ccc21 returned aSyn UTR act -92*.
Screening CSc1nc(N)nc(SCC(=O)c2ccccc2)c1C#N returned aSyn UTR act -76*.
CCN(CC)c1ccc2c(c1)OC(N)=C(C#N)C2c1cccnc1 (stereo unspecified) was read as aSyn UTR act 75.
CNC(=O)c1c(Br)cnn1-c1ccc(C)cc1 was read as aSyn UTR act -158*.
`O=C(c1nc2ccccc2s1)N1CCSCC1` gave aSyn UTR act -92*.
Cc1ccc(-n2nnc(-c3cccnc3Cl)n2)cc1 was read as aSyn UTR act -78*.
Screening NNC(=O)c1sc(-c2ccc(Cl)cc2)cc1N returned aSyn UTR act -82*.
CCCC(C)C(=O)Nc1ccc2c(c1)OCCO2 (stereo unspecified) was read as aSyn UTR act -77*.
For COc1ccc(NC(=O)c2ccc3c(c2)N(C)CCS3)cc1 the results were aSyn UTR act -148*.
Screening CC(=O)c1c(C)[nH]c(C(=O)Nc2ccccn2)c1C returned aSyn UTR act -80*.
`N#C/C(=C\c1cccs1)c1nc2ccccc2[nH]1` gave aSyn UTR act -256*.
For CCc1ccc2nc(NC(=O)CSCc3c(C)noc3C)sc2c1 the results were aSyn UTR act -73*.
Screening Cc1cccc(N(O)C(=O)Nc2cccc(Cl)c2)c1 returned aSyn UTR act -109*.
Screening CCc1nnc(NC(=S)Nc2ccccc2)s1 returned aSyn UTR act -124*.
For Cc1cc(C)n2nc(C(=O)Nc3ccc4c(c3)OCO4)nc2n1 the results were aSyn UTR act -113*.
`CCOC(=O)c1sc(=NC(=O)c2cccc(C)c2)n(C)c1C` gave aSyn UTR act -151*.
COc1ccccc1NC(CC(=O)c1ccccc1)C(=O)OCC(=O)c1ccc(C)c(C)c1 (stereo unspecified) was read as aSyn UTR act -127*.
`Cc1ccc(OC(=O)c2sc3ncn(C)c(=O)c3c2C)cc1` gave aSyn UTR act -120*.
For CCCn1c(N)c(Sc2ccc(C)cc2)c(=O)n(CCC)c1=O the results were aSyn UTR act -79*.
For COc1ccc(N=Cc2nc(-c3ccco3)oc2O)cc1 the results were aSyn UTR act -111*.
`O=C(/C=C/c1cccc([N+](=O)[O-])c1)c1cccs1` gave aSyn UTR act -77*.
Screening CCOC(=O)c1c(C)oc2c1c1c(c3ccccc32)OCN(Cc2ccccn2)C1 returned aSyn UTR act -102*.
O=C(NCCc1ccccc1)c1ccc2c(c1)OCCO2 was read as aSyn UTR act 106.
For Cc1cc(C(=O)NNC(=S)NC(=O)/C=C/c2ccccc2Cl)n[nH]1 the results were aSyn UTR act -94*.
Screening O=c1c2ccccc2nc2c3ccccc3cnn12 returned aSyn UTR act -172*.
O=C(/C=C/c1ccnc2ccccc12)c1cccs1 was read as aSyn UTR act -80*.
Cc1ccc(-c2cc3nc(C)cc(NCc4ccco4)n3n2)cc1 was read as aSyn UTR act -157*.
`CCOC(=O)c1[nH]c2c(c1C)C(=O)CC(c1ccco1)C2` (stereo unspecified) gave aSyn UTR act 73.
NC(=O)CSc1nc2cccnc2n1-c1ccc(F)cc1 was read as aSyn UTR act 52.
O=C(Nc1ccc(F)cc1)c1ccc2c(=O)n3c(nc2c1)CCCCC3 was read as aSyn UTR act -104*.
For COc1ccc(S(=O)(=O)N[C@@H](C)C(=O)OCC(=O)Nc2cc3oc4ccccc4c3cc2OC)cc1 the results were aSyn UTR act -129*.
`COc1ccc(-c2nnc(NC(=O)C3CCCO3)s2)cc1` (stereo unspecified) gave aSyn UTR act -112*.
`c1ccc(NCc2nc(-c3ccccc3)no2)cc1` gave aSyn UTR act -133*.
Screening CC(=O)c1c(C)nc(-c2ccc(Cl)cc2)nc1N returned aSyn UTR act -239*.
Screening O=C1C2C3C=CC(CO)(O3)C2C(=O)N1c1ccc(-c2ccccc2)cc1 (stereo unspecified) returned aSyn UTR act -85*.
`Cc1cccnc1NC(=O)c1sc2ccccc2c1Cl` gave aSyn UTR act -70*.
For CC(C)(C)c1csc(N/N=C/c2cccnc2)n1 the results were aSyn UTR act -173*.
For O=C(NC(=S)NCCO)c1sc2ccccc2c1Cl the results were aSyn UTR act -143*.
